# The supplement of paper PMC7411054
# How the values were obtained:
# Assay in all cases: lowest phenotypically active concentration; higher = less potent
# Settings in all cases: treatment time: 24 h
# A549-TUBA1B-RELA = test system: A549-TUBA1B-RELA
# In short: (§1)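 Two criteria together defined phenotypic activity: deviation and reproducibility. Deviation meant ≥3 of 4 wells beyond the 95th percentile of Euclidean distances in solvent control wells, and reproducibility meant a median replicate Pearson correlation above the 95th percentile of non-replicates. Wells had been treated for 24 h at 0.3, 1, 3 or 9 µM in fifteen gene-edited A549, HepG2 and WPMY1 reporter lines before live imaging.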
# HepG2-CANX-COX4 = test system: HepG2-CANX-COX4
# In short: as §1
# WPMY1-ACTB-RAB5A = test system: WPMY1-ACTB-RAB5A
# In short: as §1
# WPMY1-CANX-COX4 = test system: WPMY1-CANX-COX4
# In short: as §1
# HepG2-TP53BP1-CLTA = test system: HepG2-TP53BP1-CLTA
# In short: as §1
# HepG2-TUBA1B-RELA = test system: HepG2-TUBA1B-RELA
# In short: as §1
# WPMY1-TUBA1B-RELA = test system: WPMY1-TUBA1B-RELA
# In short: as §1
# WPMY1-TP53BP1-CLTA = test system: WPMY1-TP53BP1-CLTA
# In short: as §1
# A549-CANX-COX4 = test system: A549-CANX-COX4
# In short: as §1
smiles,measurement,setting,value
CN1C(=O)/C(=C2/Nc3ccccc3/C2=N/O)c2ccc(Br)cc21,lowest phenotypically active concentration,A549-TUBA1B-RELA,≤ 0.3 µM
same,lowest phenotypically active concentration,HepG2-CANX-COX4,3 µM
same,lowest phenotypically active concentration,WPMY1-ACTB-RAB5A,1 µM
same,lowest phenotypically active concentration,WPMY1-CANX-COX4,9 µM
COCCCC/C(=N/OCCN)c1ccc(C(F)(F)F)cc1 [fluvoxamine],lowest phenotypically active concentration,A549-TUBA1B-RELA,9 µM
same,lowest phenotypically active concentration,HepG2-TP53BP1-CLTA,9 µM
same,lowest phenotypically active concentration,HepG2-TUBA1B-RELA,9 µM
same,lowest phenotypically active concentration,WPMY1-ACTB-RAB5A,9 µM
CNCCCN1c2ccccc2CCc2ccccc21 [desipramine],lowest phenotypically active concentration,A549-TUBA1B-RELA,9 µM
same,lowest phenotypically active concentration,HepG2-TUBA1B-RELA,9 µM
same,lowest phenotypically active concentration,WPMY1-ACTB-RAB5A,9 µM
same,lowest phenotypically active concentration,WPMY1-TUBA1B-RELA,9 µM
O=C(Nc1nc2cc(C(F)(F)F)cc(NC3CC3)n2n1)c1cccnc1,lowest phenotypically active concentration,A549-TUBA1B-RELA,9 µM
same,lowest phenotypically active concentration,HepG2-CANX-COX4,3 µM
same,lowest phenotypically active concentration,HepG2-TP53BP1-CLTA,9 µM
same,lowest phenotypically active concentration,HepG2-TUBA1B-RELA,9 µM
same,lowest phenotypically active concentration,WPMY1-ACTB-RAB5A,3 µM
same,lowest phenotypically active concentration,WPMY1-CANX-COX4,9 µM
same,lowest phenotypically active concentration,WPMY1-TP53BP1-CLTA,3 µM
CNCCCC12CCC(c3ccccc31)c1ccccc12 [maprotiline],lowest phenotypically active concentration,A549-TUBA1B-RELA,3 µM
same,lowest phenotypically active concentration,HepG2-TP53BP1-CLTA,9 µM
same,lowest phenotypically active concentration,HepG2-TUBA1B-RELA,3 µM
same,lowest phenotypically active concentration,WPMY1-ACTB-RAB5A,9 µM
same,lowest phenotypically active concentration,WPMY1-CANX-COX4,9 µM
same,lowest phenotypically active concentration,WPMY1-TP53BP1-CLTA,9 µM
same,lowest phenotypically active concentration,WPMY1-TUBA1B-RELA,9 µM
CCCc1cc(C)n(C)c(=O)c1CN(C)C(=O)c1cc(-c2ccc(N3CCN(C(C)C)CC3)nc2)cc2c1cnn2C(C)C,lowest phenotypically active concentration,A549-TUBA1B-RELA,3 µM
same,lowest phenotypically active concentration,HepG2-TP53BP1-CLTA,3 µM
same,lowest phenotypically active concentration,WPMY1-ACTB-RAB5A,3 µM
same,lowest phenotypically active concentration,WPMY1-CANX-COX4,3 µM
same,lowest phenotypically active concentration,WPMY1-TP53BP1-CLTA,9 µM
same,lowest phenotypically active concentration,WPMY1-TUBA1B-RELA,9 µM
CN(C)CC(O)Cn1c2ccc(Br)cc2c2cc(Br)ccc21 (centres undefined) [Wiskostatin],lowest phenotypically active concentration,A549-TUBA1B-RELA,1 µM
same,lowest phenotypically active concentration,HepG2-CANX-COX4,9 µM
same,lowest phenotypically active concentration,HepG2-TP53BP1-CLTA,3 µM
same,lowest phenotypically active concentration,HepG2-TUBA1B-RELA,3 µM
same,lowest phenotypically active concentration,WPMY1-ACTB-RAB5A,3 µM
same,lowest phenotypically active concentration,WPMY1-CANX-COX4,3 µM
same,lowest phenotypically active concentration,WPMY1-TP53BP1-CLTA,9 µM
same,lowest phenotypically active concentration,WPMY1-TUBA1B-RELA,3 µM
CC1=C(/C=C/C(C)=C\C=C\C(C)=C\C(=O)O)C(C)(C)CCC1 [tretinoin],lowest phenotypically active concentration,A549-TUBA1B-RELA,3 µM
same,lowest phenotypically active concentration,HepG2-CANX-COX4,≤ 0.3 µM
same,lowest phenotypically active concentration,WPMY1-ACTB-RAB5A,1 µM
same,lowest phenotypically active concentration,WPMY1-CANX-COX4,1 µM
same,lowest phenotypically active concentration,WPMY1-TP53BP1-CLTA,1 µM
same,lowest phenotypically active concentration,WPMY1-TUBA1B-RELA,3 µM
NC(=O)C(c1ccccc1)(c1ccccc1)[C@@H]1CCN(CCc2ccc3c(c2)CCO3)C1 [darifenacin],lowest phenotypically active concentration,A549-TUBA1B-RELA,9 µM
same,lowest phenotypically active concentration,HepG2-CANX-COX4,9 µM
same,lowest phenotypically active concentration,HepG2-TP53BP1-CLTA,9 µM
same,lowest phenotypically active concentration,WPMY1-TP53BP1-CLTA,9 µM
O=C(NCCN1CCC(n2c(=O)[nH]c3ccccc32)CC1)c1cc2cc(F)ccc2[nH]1,lowest phenotypically active concentration,A549-TUBA1B-RELA,3 µM
same,lowest phenotypically active concentration,HepG2-CANX-COX4,9 µM
same,lowest phenotypically active concentration,HepG2-TP53BP1-CLTA,9 µM
same,lowest phenotypically active concentration,HepG2-TUBA1B-RELA,9 µM
same,lowest phenotypically active concentration,WPMY1-ACTB-RAB5A,9 µM
same,lowest phenotypically active concentration,WPMY1-CANX-COX4,9 µM
same,lowest phenotypically active concentration,WPMY1-TP53BP1-CLTA,9 µM
same,lowest phenotypically active concentration,WPMY1-TUBA1B-RELA,9 µM
Cc1c(O)cccc1C(=O)N[C@@H](CSc1ccccc1)[C@H](O)CN1C[C@H]2CCCC[C@H]2C[C@H]1C(=O)NC(C)(C)C [nelfinavir],lowest phenotypically active concentration,A549-TUBA1B-RELA,9 µM
same,lowest phenotypically active concentration,HepG2-CANX-COX4,3 µM
same,lowest phenotypically active concentration,HepG2-TUBA1B-RELA,9 µM
same,lowest phenotypically active concentration,WPMY1-ACTB-RAB5A,3 µM
same,lowest phenotypically active concentration,WPMY1-CANX-COX4,9 µM
same,lowest phenotypically active concentration,WPMY1-TUBA1B-RELA,9 µM
CC(CN1c2ccccc2Sc2ccccc21)N(C)C (centres undefined) [promethazine],lowest phenotypically active concentration,A549-TUBA1B-RELA,9 µM
same,lowest phenotypically active concentration,HepG2-TP53BP1-CLTA,9 µM
same,lowest phenotypically active concentration,HepG2-TUBA1B-RELA,9 µM
same,lowest phenotypically active concentration,WPMY1-ACTB-RAB5A,9 µM
same,lowest phenotypically active concentration,WPMY1-TP53BP1-CLTA,9 µM
same,lowest phenotypically active concentration,WPMY1-TUBA1B-RELA,9 µM
COc1cc(C(C)=O)ccc1OCCCN1CCC(c2noc3cc(F)ccc23)CC1 [iloperidone],lowest phenotypically active concentration,A549-TUBA1B-RELA,3 µM
O=C1Cc2cc(CCN3CCN(c4nsc5ccccc45)CC3)c(Cl)cc2N1 [ziprasidone],lowest phenotypically active concentration,A549-TUBA1B-RELA,9 µM
same,lowest phenotypically active concentration,HepG2-TP53BP1-CLTA,9 µM
same,lowest phenotypically active concentration,HepG2-TUBA1B-RELA,3 µM
CCOC(=O)c1c(CSc2ccccc2)n(C)c2cc(Br)c(O)c(CN(C)C)c12 [arbidol],lowest phenotypically active concentration,A549-TUBA1B-RELA,9 µM
same,lowest phenotypically active concentration,HepG2-CANX-COX4,9 µM
same,lowest phenotypically active concentration,HepG2-TP53BP1-CLTA,9 µM
same,lowest phenotypically active concentration,HepG2-TUBA1B-RELA,9 µM
CC(CN(C)C)CN1c2ccccc2Sc2ccccc21.CC(CN(C)C)CN1c2ccccc2Sc2ccccc21 (centres undefined) [alimemazine],lowest phenotypically active concentration,A549-TUBA1B-RELA,9 µM
same,lowest phenotypically active concentration,HepG2-TP53BP1-CLTA,9 µM
same,lowest phenotypically active concentration,HepG2-TUBA1B-RELA,9 µM
same,lowest phenotypically active concentration,WPMY1-ACTB-RAB5A,9 µM
same,lowest phenotypically active concentration,WPMY1-TUBA1B-RELA,9 µM
N#Cc1cccc(-c2c[nH]c3ncnc(N4CCOCC4)c23)c1,lowest phenotypically active concentration,A549-TUBA1B-RELA,9 µM
same,lowest phenotypically active concentration,HepG2-CANX-COX4,3 µM
same,lowest phenotypically active concentration,HepG2-TP53BP1-CLTA,3 µM
same,lowest phenotypically active concentration,HepG2-TUBA1B-RELA,1 µM
same,lowest phenotypically active concentration,WPMY1-ACTB-RAB5A,9 µM
same,lowest phenotypically active concentration,WPMY1-CANX-COX4,9 µM
same,lowest phenotypically active concentration,WPMY1-TP53BP1-CLTA,3 µM
N#C/C(=C/c1ccc(-c2cc(Cl)ccc2Cl)o1)C(=O)Nc1cccc2ncccc12,lowest phenotypically active concentration,A549-TUBA1B-RELA,≤ 0.3 µM
same,lowest phenotypically active concentration,WPMY1-CANX-COX4,9 µM
O=c1cc(N2CCOCC2)oc2c(-c3cccc4c3sc3ccccc34)cccc12,lowest phenotypically active concentration,A549-TUBA1B-RELA,3 µM
same,lowest phenotypically active concentration,HepG2-CANX-COX4,3 µM
same,lowest phenotypically active concentration,HepG2-TP53BP1-CLTA,1 µM
same,lowest phenotypically active concentration,HepG2-TUBA1B-RELA,1 µM
same,lowest phenotypically active concentration,WPMY1-ACTB-RAB5A,1 µM
same,lowest phenotypically active concentration,WPMY1-CANX-COX4,1 µM
same,lowest phenotypically active concentration,WPMY1-TP53BP1-CLTA,3 µM
same,lowest phenotypically active concentration,WPMY1-TUBA1B-RELA,9 µM
CN1CCC(CN2c3ccccc3Sc3ccccc32)C1 (centres undefined) [methdilazine],lowest phenotypically active concentration,A549-TUBA1B-RELA,3 µM
same,lowest phenotypically active concentration,HepG2-TP53BP1-CLTA,9 µM
same,lowest phenotypically active concentration,HepG2-TUBA1B-RELA,9 µM
same,lowest phenotypically active concentration,WPMY1-ACTB-RAB5A,9 µM
same,lowest phenotypically active concentration,WPMY1-CANX-COX4,9 µM
same,lowest phenotypically active concentration,WPMY1-TP53BP1-CLTA,9 µM
same,lowest phenotypically active concentration,WPMY1-TUBA1B-RELA,9 µM
CN(C)CCCN1c2ccccc2Sc2ccc(C(F)(F)F)cc21 [triflupromazine],lowest phenotypically active concentration,A549-TUBA1B-RELA,9 µM
same,lowest phenotypically active concentration,HepG2-TUBA1B-RELA,9 µM
same,lowest phenotypically active concentration,WPMY1-ACTB-RAB5A,9 µM
same,lowest phenotypically active concentration,WPMY1-CANX-COX4,9 µM
same,lowest phenotypically active concentration,WPMY1-TUBA1B-RELA,9 µM
COc1ccc(Cl)cc1NC(=O)Nc1cc(C)nc2ccccc12,lowest phenotypically active concentration,A549-TUBA1B-RELA,3 µM
same,lowest phenotypically active concentration,HepG2-CANX-COX4,1 µM
same,lowest phenotypically active concentration,HepG2-TP53BP1-CLTA,3 µM
same,lowest phenotypically active concentration,HepG2-TUBA1B-RELA,3 µM
Cc1cc(C(C)Nc2ccccc2)c2nc(N3CCOCC3)cc(=O)n2c1 (centres undefined),lowest phenotypically active concentration,WPMY1-CANX-COX4,9 µM
Cc1cccc(-c2n[nH]cc2-c2ccc(F)c(-c3cnn(CCO)c3)c2)n1,lowest phenotypically active concentration,HepG2-CANX-COX4,9 µM
same,lowest phenotypically active concentration,HepG2-TP53BP1-CLTA,9 µM
same,lowest phenotypically active concentration,WPMY1-ACTB-RAB5A,9 µM
same,lowest phenotypically active concentration,WPMY1-CANX-COX4,9 µM
same,lowest phenotypically active concentration,WPMY1-TP53BP1-CLTA,9 µM
same,lowest phenotypically active concentration,WPMY1-TUBA1B-RELA,9 µM
N=C(N)NC(=N)NCCc1ccccc1 [phenformin],lowest phenotypically active concentration,A549-CANX-COX4,9 µM
O=C1NCCCc2c1oc1ccc(O)cc21,lowest phenotypically active concentration,HepG2-CANX-COX4,9 µM
same,lowest phenotypically active concentration,HepG2-TUBA1B-RELA,9 µM
same,lowest phenotypically active concentration,WPMY1-ACTB-RAB5A,9 µM
same,lowest phenotypically active concentration,WPMY1-TUBA1B-RELA,9 µM
CC[C@H](Nc1ncnc2[nH]cnc12)c1nc2cccc(F)c2c(=O)n1-c1ccccc1 [idelalisib],lowest phenotypically active concentration,WPMY1-ACTB-RAB5A,9 µM
